# Screening data (PubChem BioAssay)
# NTMT1 inhibitor = inhibitors of human N-terminal methyltransferase NTMT1; Q9BV86; NTMT1 MTase-Glo SAH luminescence, purified enzyme; Potency, µM (series often up to 114 µM), usual class: inhibitors; 59,000 tested, 2.5% active; AID 1645870; note: nearly all actives have a fitted effect of over 65% in size
# GALK inhibitor = GALK (human) enzyme inhibition. P51570. recombinant GALK, Kinase-Glo ATP luminescence, 1 h. Potency, µM (titrated, usually from 57.5 µM), actives largely listed as inhibitors. 44,000 tested, under 10 active
#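 Human GALK (5 nM) was incubated with 35 uM ATP and 100 uM galactose in 20 mM HEPES pH 8.0 with MgCl2, NaCl, DTT and BSA for 1 h at room temperature. Remaining ATP was measured by Kinase-Glo Plus luminescence.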
# HTT-AS act = activators of huntingtin-antisense promoter activity; HEK293 HTT-AS promoter firefly luciferase reporter, 24 h; response scale: percent change from vehicle, -100% = no light; Potency, µM (doses to about 57.5 µM), actives largely listed as activators; 48,000 tested, 0.24% active; note: nearly all actives have a fitted effect of over 55% in size
#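 HEK293 Fluc reporter, 2,500 cells/well, 24 h pre-culture; cpds up to 57.5 uM final, 24 h 37 degrees C; Dual-Glo, 10 min RT; normalized vehicle = 0%, zero RLU = -100%.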
# FH mod = Identification of activators of human fumarate hydratase by quantitative high-throughput screening; Fumarate hydratase, mitochondrial (Homo sapiens), P07954; FH coupled MDH/diaphorase resazurin fluorescence, 15 min; Potency, µM (top dose mostly 79.9 µM), hits mostly inhibitors; 54,000 tested, 0.22% active; AID 1347055, 2019; note: the screen sought activators but most active calls are inhibition curves; nearly all actives have a fitted effect of over 45% in size
# HTT promoter inh = inhibits huntingtin promoter activity; 48,000 tested, 0.93% active; Potency, µM (doses to about 57.5 µM), usual class: inhibitors; AID 1508623; HEK293 HTT promoter firefly luciferase reporter, 24 h; note: nearly all actives have a fitted effect of over 50% in size
#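 Firefly luciferase signal from promoter-reporter HEK293 cells was scaled between vehicle (0%) and zero RLU (-100%). Compounds were tested at final concentrations of up to 57.5 uM over 24 h at 37 degrees C. PTC124 at 50 uM final served as control inhibitor.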
# DYRK1A inh-1 = inhibitors of human DYRK1A kinase | Potency, µM (doses to about 76.9 µM), hits mostly inhibitors | recombinant DYRK1A, Kinase-Glo ATP depletion luminescence | 100 tested, 80% active | AID 2705 | shares compounds with NTMT1 inhibitor
# CLK4 inh = inhibitors of human CLK4 kinase, SAR round 2 | shares compounds with NTMT1 inhibitor | AID 504421 | Potency, µM, hits mostly inhibitors | 65 tested, 100% active | Reaction Biology kinase assay, 10 uM ATP; calls by dose curve
# DYRK1A inh-2 = inhibitors of human DYRK1A kinase. Potency, µM, actives largely listed as inhibitors. shares compounds with NTMT1 inhibitor. 65 tested, 90% active. AID 504424. Reaction Biology kinase assay, 10 uM ATP;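 active = compounds that showed inhibition of Dyrk1a and received a fitted potency; inactive = compounds that showed no inhibition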
# CLK2 inh = CLK2 kinase inhibition | shares compounds with NTMT1 inhibitor | Reaction Biology kinase assay, 10 uM ATP | Potency, µM, most hits filed as inhibitors | 65 tested, 90% active | AID 504427;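 active = compound that inhibits Clk2 kinase in the dose series, with an IC50 potency reported; inactive = no inhibition seen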
# CLK3 inh = blocks human CLK3 kinase activity; shares compounds with NTMT1 inhibitor; recombinant CLK3 kinase assay, 10 uM ATP; Potency, µM, usual class: inhibitors; 65 tested, 40% active;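 active = compounds that inhibited Clk3 enough in the ten-dose series to give a half-maximal potency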
# DYRK1B RBC = inhibitors of human Dyrk1b kinase | Recombinant Dyrk1b kinase assay, 10 uM ATP | shares compounds with NTMT1 inhibitor | 65 tested, 80% active | Potency, µM, hits mostly inhibitors;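 active = compounds whose dose response shows an inhibitor phenotype against the kinase Dyrk1b; inactive = compounds showing no inhibitor phenotype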
# CLK1 inh = CLK1 kinase inhibition; recombinant Clk1 kinase assay, 10 uM ATP; AID 504430; shares compounds with NTMT1 inhibitor; 65 tested, 90% active; Potency, µM, actives largely listed as inhibitors;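 active = compounds that block the splicing kinase Clk1 enough to give a fitted half-inhibition concentration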
# Sfp PPTase inh = inhibits purified B. subtilis Sfp PPTase; shares compounds with NTMT1 inhibitor; purified Sfp PPTase enzyme activity, qHTS; AID 540350; 230 tested, 78% active; Potency, µM (titrated, usually from 114 µM), actives largely listed as inhibitors
# Bsub HM489 growth = B. subtilis HM489 growth inhibition; shares compounds with NTMT1 inhibitor; 220 tested, 50% active; B. subtilis HM489 (acpS-) growth, BacTiter-Glo, 5 h; AID 540353; Potency, µM (series often up to 114 µM), most hits filed as inhibitors
# Sfp PPTase gel = Sfp PPTase inhibition, gel-based detection. Potency, µM (top dose mostly 250 µM), actives largely listed as inhibitors. 220 tested, 54% active. purified Sfp PPTase, gel-based product detection. shares compounds with NTMT1 inhibitor
# Sfp inh SAR2 = Sfp phosphopantetheinyl transferase inhibition, SAR round 2 | shares compounds with NTMT1 inhibitor | purified Sfp enzyme, PPTase activity, qHTS | Potency, µM (top dose mostly 57.1 µM), actives largely listed as inhibitors | 230 tested, 87% active | AID 602370
# HSD17B4 counter = HSD17B4 (human) inhibition, HPGD counter-screen; 230 tested, 10% active; AID 743187; Potency, µM (top dose mostly 57.1 µM), most hits filed as inhibitors; purified HSD17B4, estradiol/NAD+, NADH fluorescence; shares compounds with NTMT1 inhibitor
# Target sequence (P51659 whole entry, looked up): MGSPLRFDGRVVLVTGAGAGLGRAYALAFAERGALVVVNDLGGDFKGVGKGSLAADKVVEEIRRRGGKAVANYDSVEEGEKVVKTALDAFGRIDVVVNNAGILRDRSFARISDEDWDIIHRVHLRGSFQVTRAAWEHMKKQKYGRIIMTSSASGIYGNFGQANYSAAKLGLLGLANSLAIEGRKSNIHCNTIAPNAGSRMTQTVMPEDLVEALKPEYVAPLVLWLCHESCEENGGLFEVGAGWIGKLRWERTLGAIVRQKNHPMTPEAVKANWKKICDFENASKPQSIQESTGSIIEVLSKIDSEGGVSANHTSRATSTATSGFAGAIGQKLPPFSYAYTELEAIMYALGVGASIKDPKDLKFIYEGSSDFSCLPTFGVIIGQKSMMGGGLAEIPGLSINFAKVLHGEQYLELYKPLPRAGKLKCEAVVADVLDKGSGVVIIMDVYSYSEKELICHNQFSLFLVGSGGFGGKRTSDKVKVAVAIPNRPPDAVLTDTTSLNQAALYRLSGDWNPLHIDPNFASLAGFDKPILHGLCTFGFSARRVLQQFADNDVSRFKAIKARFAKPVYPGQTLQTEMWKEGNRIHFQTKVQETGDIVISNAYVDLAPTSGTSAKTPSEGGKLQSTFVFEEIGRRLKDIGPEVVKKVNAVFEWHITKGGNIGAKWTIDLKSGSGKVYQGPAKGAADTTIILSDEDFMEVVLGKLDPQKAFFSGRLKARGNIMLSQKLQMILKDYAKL
# ALDH1A1 counter = ALDH1A1 (human) inhibition, HPGD counter-screen | 230 tested, 93% active | Potency, µM (titrated, usually from 57.1 µM), most hits filed as inhibitors | recombinant ALDH1A1, NADH fluorescence, propionaldehyde/NAD+ | shares compounds with NTMT1 inhibitor
# NNMT counter = counter-screen for NTMT1 inhibitors: human NNMT inhibition | shares compounds with NTMT1 inhibitor | NNMT MTase-Glo luminescence, SAH detection | Potency, µM (series often up to 57.1 µM), usual class: inhibitors | 120 tested, 10% active
# Hits are given with their value; i = inactive; ? = inconclusive; nt = no result shown. Compounds with a hit are over-represented: about 2.5% of the library has one in this group of screens. Unless noted, calls come from the whole dose curve; as a rule, active = well fitted curve in the direction sought with a large enough effect; inconclusive = small, poorly fitted or top-dose-only effect, or another doubt; inactive = no such curve, though single readings can be large; an effect the other way counts as inactive or inconclusive.
SMILES,NTMT1 inhibitor,GALK inhibitor,HTT-AS act,FH mod,HTT promoter inh,others
CN(Cc1ncc[nH]1)c1ncnc2ccc(-c3ccc4c(c3)OCO4)cc12,?,nt,nt,nt,nt,DYRK1A inh-1=0.733µM
O=C(Cc1ccc(Cl)c(Cl)c1)Nc1ccc([S+](=O)([O-])Nc2ccc3[nH]ccc3c2)cc1,i,nt,nt,nt,nt,
C/C(=N\N=C(N)N)c1cc(NC(=O)CCCCCCCCC(=O)Nc2cc(/C(C)=N/N=C(N)N)cc(/C(C)=N/N=C(N)N)c2)cc(/C(C)=N/N=C(N)N)c1,5.62µM,nt,nt,i,nt,NNMT counter=?
CCN(Cc1cccs1)c1ncnc2ccc(-c3ccc4c(c3)OCO4)cc12,?,nt,nt,nt,nt,DYRK1A inh-1=0.164µM;CLK4 inh=0.014;DYRK1A inh-2=0.038µM;CLK2 inh=0.447µM;CLK3 inh=6.17µM;DYRK1B RBC=0.231µM;CLK1 inh=0.014µM
Cc1cc(C)nc(NC(=S)N2CCN(c3ccc4c(c3)OCO4)CC2)c1,28.2µM,nt,nt,nt,nt,Sfp PPTase inh=9.37µM;Bsub HM489 growth=i;Sfp PPTase gel=0.631µM;Sfp inh SAR2=14.5µM;HSD17B4 counter=?;ALDH1A1 counter=4.29µM
Cc1ccnc(NC(=O)C(C)c2cccc(C(=O)c3ccccc3)c2)c1 (stereo unspecified),i,nt,nt,i,nt,
S=C(Nc1cc(Cl)ccn1)N1CCN(c2ccc3ccccc3n2)CC1,?,nt,nt,nt,nt,Sfp PPTase inh=?;Bsub HM489 growth=26.4µM;Sfp PPTase gel=?;Sfp inh SAR2=7.25µM;HSD17B4 counter=i;ALDH1A1 counter=i
Cc1ccnc(NC(=S)N2CCN(c3ccc(Cl)cc3Cl)CC2)c1,?,nt,nt,nt,nt,Sfp PPTase inh=1.87µM;Bsub HM489 growth=8.35µM;Sfp PPTase gel=12.6µM;Sfp inh SAR2=0.73µM;HSD17B4 counter=i;ALDH1A1 counter=5.41µM
C=CC(=O)N[C@H]1CCOC[C@H]1Nc1ncc2cc(-c3c(Cl)c(OC)cc(OC)c3Cl)ccc2n1,i,nt,nt,nt,nt,
CCOc1ccc(NC(=O)c2c(Nc3ccc(OC)cc3OC)sc(C(=O)c3ccc(Cl)cc3)c2N)cc1,i,i,i,i,i,
CCN(Cc1sccc1C)c1ncnc2ccc(-c3ccc4c(c3)OCO4)cc12,?,nt,nt,nt,nt,DYRK1A inh-1=1.16µM
O=C(Nc1ccc(S(=O)(=O)C(F)(F)F)cc1)C1=CCN(c2ncccc2C(F)(F)F)CC1,i,nt,nt,i,nt,NNMT counter=i
CS(=O)(=O)c1ccc(-c2cnc(NCc3ccco3)n3cnnc23)cc1,i,nt,nt,nt,nt,
CC(C)NCCCn1c(Sc2cc(Cl)cc(Cl)c2)nc2c(N)ncnc21,i,nt,nt,nt,nt,
COC(=O)c1ccc(O)c2ncc(NC3CCNCC3)cc12,i,nt,nt,nt,nt,
O=[N+]([O-])c1cccc(CNc2ccc(S(=O)(=O)Nc3nccs3)cc2)c1O,i,nt,nt,nt,nt,
Cc1cc(NS(=O)(=O)c2ccc(NC(=O)Cc3ccc(F)c(Cl)c3)cc2)no1,i,nt,nt,nt,nt,
COC(=O)c1ccnc(NCc2ccc(O)c3ncccc23)c1,i,nt,nt,nt,nt,
